# In PubChem BioAssay AID504652 (National Center for Advancing Translational Sciences (NCATS), 2011):
# Several values for one entry are separate records, joined by “and”; a condition that tells them apart may be missing. Equal values may be shown once. Among all 360,000 compounds or so, about 11,000 (3.1%) were called active. The sample holds actives, similar compounds and a random draw of the others, so the mix is not that of the screen. No stated cut-off is given here; in the data, active means activity change below about -30%; inactive means the rest.
# Target: D(1A) dopamine receptor (Homo sapiens) (UniProt P21728)
# Sequence (P21728 whole entry, looked up): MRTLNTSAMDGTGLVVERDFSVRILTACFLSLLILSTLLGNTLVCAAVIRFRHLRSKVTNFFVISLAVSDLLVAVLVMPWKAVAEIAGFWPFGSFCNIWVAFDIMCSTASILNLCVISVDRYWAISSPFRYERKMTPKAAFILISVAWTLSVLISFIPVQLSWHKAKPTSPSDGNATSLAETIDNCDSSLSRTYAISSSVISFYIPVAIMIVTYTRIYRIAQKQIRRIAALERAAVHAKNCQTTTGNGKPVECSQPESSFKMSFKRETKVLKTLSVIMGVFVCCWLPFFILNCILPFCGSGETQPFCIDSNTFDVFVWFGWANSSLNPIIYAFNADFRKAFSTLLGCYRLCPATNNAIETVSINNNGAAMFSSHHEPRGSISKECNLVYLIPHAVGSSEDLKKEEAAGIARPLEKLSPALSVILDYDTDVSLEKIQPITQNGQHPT
# Experiment: Antagonist of Human D 1 Dopamine Receptor: qHTS
# Conditions: HEK293 TREx D1 cells, calcium flux, dopamine EC80; at 10 µM; stronger effect = lower value
# Summary of the method: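 Tetracycline-induced HEK293 T-REx cells with force-coupled D1 receptor were loaded with a no-wash calcium dye. Compound was added after a 10 s baseline and read kinetically for 180 s; EC80 dopamine was then added and calcium flux followed another 180 s.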
# On the % scale 0 is the no-effect control and ±100 the full control effect.
row,SMILES,"activity change, negative = inhibition"
1,O=C(CCn1c(=O)[nH]c2ccccc2c1=O)NCCCN1CCN(c2cccc(Cl)c2)CC1,-49% (active)
2,CCn1cc(C(=O)NCCO)c(=O)c2cc(F)c(N3CCN(C)CC3)cc21,-5.03% (inactive)
3,O=C(CNC(=O)c1ccc2ccccc2c1)Nc1ncccc1O,-39.8% (active)
4,Cc1cccc(CNS(=O)(=O)c2ccc(-c3cnc(C4CC4)o3)cc2)c1,-9.2% (inactive) and -2.23% (inactive)
5,CCOc1ccc(OCC)c(NC(=O)c2c(C)nn(-c3ccccc3)c2-n2cccc2)c1,7.71% (inactive)
6,O=C(COc1ccc(Cl)cc1)NCc1nnc(SCC(=O)NCC2CCCO2)o1 (stereo not drawn),-31.2% (active)
7,CCOC(=O)N1CCc2c(sc3c2C(=O)NC(c2ccccc2F)N3)C1 (stereo not drawn),4.82% (inactive)
8,O=C(c1ccc(Cl)c([N+](=O)[O-])c1)N1CCN(c2ccccc2)CC1,-35.8% (active)
9,CC(C)(C)c1ccc(C(=O)NCC(c2ccc(Cl)cc2)N2CCOCC2)cc1 (stereo not drawn),-13.3% (inactive)
10,CCc1ccccc1NC(=O)c1ccc2c(c1)CCN2S(C)(=O)=O,6.15% (inactive) and -13% (inactive)
11,Cc1ccc2oc(=O)c3cnn(CC(=O)N4CCN(c5cccc(Cl)c5)CC4)c3c2c1,4.75% (inactive)
12,COc1ccccc1CNS(=O)(=O)c1ccc(C)cc1,-13.9% (inactive)
13,Cc1ccc(OCCSc2nc(C)c(Cc3ccccc3)c(=O)[nH]2)cc1,-2.95% (inactive)
14,Cn1c(=O)c2c(SCC(=O)N3CCc4ccccc43)nc(-c3ccc(Cl)cc3)nc2n(C)c1=O,-4.79% (inactive)
15,CCOC(=O)c1ccc(NC(=O)CCS(=O)(=O)c2ccc(C)cc2)cc1,2.9% (inactive)
16,COCCN(Cc1ccccc1)C(=O)Cc1ccc(S(=O)(=O)N2CCOCC2)s1,-46% (active)
17,Cc1cccc(CSc2nc3ccncc3n2Cc2ccc(C(=O)O)cc2)c1,14.5% (inactive)
18,CCN(CC)S(=O)(=O)c1ccc(N2CCN(C)CC2)c(NC(=O)Nc2ccccc2F)c1,7.64% (inactive)
19,CCCCn1c(CNC(=O)C23CC4CC(CC(C4)C2)C3)nnc1SCC(=O)Nc1ccc(C)cc1,1.21% (inactive)
20,COc1ccc(C)cc1NC(=O)C(=O)NCCc1sc(-c2cccc(C)c2)nc1C,-28.6% (inactive)
21,CCOC(=O)N1CCC(Nc2c(NCCN3CCN(c4cccc(Cl)c4)CC3)c(=O)c2=O)CC1,-24% (inactive)
22,O=C(CC(=O)Nc1ccc(Cl)c(Cl)c1)N/N=C/c1ccc(O)cc1,-37.9% (active)

row,SMILES,"activity change, negative = inhibition"
1,CCC(=O)Nc1c(S(=O)(=O)c2ccccc2)c2nc3ccccc3nc2n1Cc1ccccc1,-7.1% (inactive)
2,COc1ccc(NC(=O)c2ccc3nc(CCc4ccccc4)oc3c2)c(OC)c1,0.958% (inactive)
3,O=C1C(C=NCC2CCCO2)=C(O)c2ccccc21 (stereo not drawn),-0.787% (inactive)
4,CC(=O)c1cc(C#N)c(SCC(=O)Nc2nccs2)nc1C,2.32% (inactive)
5,Cc1nn(CC(=O)O)c(=O)c2cc3cc(F)ccc3n12,16.8% (inactive)
6,Cc1c(N=Nc2ccc(N(C)C)cc2)c(=O)n(-c2ccccc2)n1C,-0.41% (inactive)
7,CC1CCN(S(=O)(=O)c2ccc3c(ccn3CC(=O)O)c2)CC1,-15% (inactive)
8,CC(C)(C)c1ccc(C(CC(=O)O)NS(=O)(=O)Cc2ccccc2)cc1 (stereo not drawn),-2.49% (inactive)
9,NC(=O)c1ccc(NC(=O)COC(=O)c2ccc([N+](=O)[O-])cc2)cc1,1.67% (inactive)
10,CCOC(=O)c1ccc(NC(=O)CCS(=O)(=O)c2ccc3c(c2)oc(=O)n3C)cc1,-34.1% (active)
11,COc1ccc(C(=O)NCC(c2ccc(N(C)C)cc2)N2CCc3ccccc32)c(OC)c1 (stereo not drawn),-5.15% (inactive)
12,O=C(CC1NCCNC1=O)Nc1cc(Cl)cc(Cl)c1 (stereo not drawn),4.63% (inactive)
13,COc1ccccc1CNC(=O)C1CCN(S(=O)(=O)c2ccc3c(c2)CC(C)N3C(=O)C2CC2)CC1 (stereo not drawn),-4.76% (inactive)
14,CCCCOc1ccc(NC(=O)c2cc3c(n(-c4ccc(Cl)cc4)c2=O)CCCC3=O)cc1,1.15% (inactive)
15,Cc1ccc2[nH]c(=O)c(CN(CC3COCCO3)C(=O)Nc3ccccc3C)cc2c1 (stereo not drawn),-8.28% (inactive)
16,COc1cc(NC(=O)CCS(=O)(=O)c2ccc3c(c2)oc(=O)n3C)cc(OC)c1,-5.28% (inactive)
17,CCCOn1c(-n2nc(C)cc2C)nc2ccccc2c1=O,-4.18% (inactive)
18,O=C(c1cc(-c2ccc(Cl)cc2)on1)N1CCN(c2ccccc2)CC1,8.05% (inactive)
19,COc1cc(CN(CC2CCCO2)C(=O)c2ccccc2F)cc(OC)c1OC (stereo not drawn),-5.27% (inactive)
20,Cn1c(=N)n(CC(O)c2cccs2)c2ccccc21 (stereo not drawn),-34.7% (active)
21,O=S(=O)(Oc1ccccc1C(=S)N1CCOCC1)c1ccc(Cl)cc1,-1.41% (inactive)
22,COCc1ccc(C(=O)N2CCc3c([nH]c4ccccc34)C2c2ccccn2)s1 (stereo not drawn),-33.8% (active)

row,SMILES,"activity change, negative = inhibition"
1,CCOc1ccccc1Nc1ccc(C(=O)O)cc1[N+](=O)[O-],-11.5% (inactive)
2,CC(C)C[C@H](CO)Nc1nc(N(C)c2cccc(Cl)c2)c2ncn(C(C)C)c2n1,-34% (active)
3,CCCc1nn2c(=O)cc(COC(=O)c3ccc(NC(=O)C(C)Oc4ccccc4)cc3)nc2s1 (stereo not drawn),3.83% (inactive)
4,Cc1ccc(Cl)cc1NC(=O)C(C)n1nnc2sc(-c3ccccc3)cc2c1=O (stereo not drawn),-1.65% (inactive)
5,Cc1cc(C)c2nc(NC(=O)C3CCCO3)sc2c1 (stereo not drawn),-5.2% (inactive)
6,CCOC(=O)c1ccc(N2C(=O)c3n[nH]c(C)c3C2c2ccc(O)c(OC)c2)cc1 (stereo not drawn),-4.29% (inactive)
7,Cc1ccn2c(Nc3ccc4c(c3)OCCO4)c(-c3ccc(C)s3)nc2c1,-15.7% (inactive)
8,CC(=O)Cc1nsc(NC(=O)c2ccc(COc3ccc(C)cc3)o2)n1,-39.7% (active)
9,CCOC(=O)c1scc(-c2ccc(C)cc2)c1S(=O)(=O)Nc1cc(C)ccc1C,-6.21% (inactive)
10,COc1ccccc1-c1cc2nc(C)c(CCC(=O)NC3CCCCC3)c(C)n2n1,2.22% (inactive)
11,CCOC(=O)c1ccc(NC(=O)Cn2c(=O)n(-c3ccc(C)cc3)c(=O)c3c2cnn3C)cc1,-7.04% (inactive)
12,Cc1ccc(C(=O)NC(=S)Nc2ccc(N3CCOCC3)cc2)cc1,-12.4% (inactive)
13,COc1ccc(N2CCN(CCCNC(=O)C3CCN(S(=O)(=O)N4CCOCC4)CC3)CC2)cc1,5.25% (inactive)
14,CCC(=O)N(Cc1ccccc1)c1ccccn1,-9.42% (inactive)
15,O=C(Nc1c2c(nn1-c1cccc(Cl)c1)CS(=O)(=O)C2)c1cccs1,-16.2% (inactive)
16,COc1cc(Cl)c(C)cc1Nc1nnc(-n2nc(C)cc2C)c2ccccc12,-5.89% (inactive)
17,Brc1cc(/C=N/n2cnnc2)oc1Br,-2.4% (inactive)
18,Cc1cc(NC(=O)CC(C)C)cc(-c2nc3ncccc3o2)c1O,13.5% (inactive)
19,Cc1cccc(-n2ncc(C(=O)N3CCN(c4ccc(Cl)cc4)CC3)c2C2CCN(C(=O)OC(C)(C)C)CC2)c1,1.41% (inactive)
20,COC(=O)c1ccc(NC(=O)c2cc(S(=O)(=O)N3CCC(C)CC3)cn2C)cc1,-19.2% (inactive)
21,Nn1c(SCC(=O)NC2CCCC2)nnc1-c1ccccc1F,10.8% (inactive)
22,COc1ccc(N2CCN(C(=O)C3CCCN(C(=O)c4cc5sccc5n4C)C3)CC2)cc1 (stereo not drawn),-16.9% (inactive)

row,SMILES,"activity change, negative = inhibition"
1,COc1ccc(C2SCCN2S(=O)(=O)c2ccccc2)cc1OC (stereo not drawn),-1.77% (inactive)
2,COc1cc(CCC(=O)Nc2ccncc2Cl)cc(OC)c1OC,1.11% (inactive)
3,COc1ccc(CC(=O)N2CC(=O)Nc3ccc(Br)cc3C2c2ccc(F)cc2)cc1OC (stereo not drawn),1.32% (inactive)
4,COCCCNCCOCCOc1ccc(Cl)cc1Br,-34.7% (active)
5,CCOc1ccc(NC(=O)c2c(NC(=O)Cc3ccccc3)sc3c2CCCCC3)cc1,0.456% (inactive)
6,Cc1cccc(-n2nc3c(c2NC(=O)c2cc4ccccc4o2)CS(=O)(=O)C3)c1,-49.1% (active)
7,CCOc1ccc(CNC(=O)CCc2c(C)nn(-c3ccc(N4CCCCC4)nn3)c2C)cc1,-12.9% (inactive)
8,COc1ccc(CS(=O)/C(Cl)=C(/Cl)C(=O)Nc2ccc(OC)nc2)cc1 (stereo not drawn),-16.1% (inactive)
9,Cc1ccc(S(=O)(=O)c2c(N)n(C)c3nc4ccccc4nc23)cc1,-3.59% (inactive)
10,O=Cc1c(N2CCN(c3cccc(Cl)c3)CC2)nc2ccccn2c1=O,-43.5% (active)
11,COc1cc(/C=C2\CCCc3c2nc2ccccc2c3C(=O)O)cc(Cl)c1O,-14.9% (inactive)
12,Cc1ccc(O)c(NC(=S)NC(=O)COc2ccc(Br)cc2)c1,-46.3% (active)
13,CC(C)c1ccc(NC(=O)Cn2ncc3ccccc32)cc1,-8.47% (inactive)
14,COc1ccc(C(=O)NC(=S)Nc2ccccc2N2CCN(S(C)(=O)=O)CC2)cc1OC,-7.6% (inactive)
15,O=C(CSc1ccc([N+](=O)[O-])cn1)Nc1ccc(N2CCOCC2)c(Cl)c1,-35.4% (active)
16,CN(C)c1cc(-c2ccc(F)cc2)oc(=O)c1Cl,-37.9% (active)
17,COc1ccccc1C1C(C(=O)N2CCCCC2)=C(C)Nc2nc3ccccc3n21 (stereo not drawn),3.49% (inactive)
18,CC(C)N(Cc1ccccc1)C(=S)Nc1ccc(OC(F)F)cc1,-4.75% (inactive)
19,CC(C)CC(=O)N=C1SC2CS(=O)(=O)CC2N1CCc1ccccc1 (stereo not drawn),4.43% (inactive)
20,COC(=O)c1cc(NC(=O)c2sc3ccccc3c2Cl)cc(C(=O)OC)c1,5.62% (inactive)
21,COc1ccc(CNC(=O)c2cc3c(s2)-c2ccccc2OC3)cc1,-24.1% (inactive)
22,COC(=O)c1sccc1NC(=S)Nc1ccc(C)cc1,-32.4% (active)
